Reference: the OligoGym collection

Biological target: SLC6A17
Assay: pooled miR-30 sensor sort-seq; sequence = guide strand
Conditions: shRNA

| Sequence | sensor-assay potency score (higher = more potent) |
| --- | --- |
| TAGTGCCACACACCGATGCTGC | -1.34 |
| TTCTCGACCACACACTTCTCAT | -1.03 |
| TACATCTCCATGTAGTCCTTTG | -1.15 |
| ATATATAGTGCCACACACCGAT | 0.0995 |
| TTGTCCTGCTTATTGTAGCTGG | -0.728 |
| TTGTAGGACACGGAGAGGGTGT | -0.674 |
| TACTGCAGCTTACTGTTCCAGG | -0.506 |

Biological target: SLC6A18
Assay: as above
Conditions: shRNA

| Sequence | sensor-assay potency score (higher = more potent) |
| --- | --- |
| TAGAGCTTCTCCTGACGCGAGG | -1.31 |
| TTCAGTGTCTGCCGGTACCAGA | -1.1 |
| TTGTATCTCAGTGGCTTCCAGA | -0.724 |
| TGAAGTAAATCACCTTCCCTGT | -0.768 |
| TTGTAGTACAGGCTGATCAGGA | -0.436 |
| ATGGTGTTGTAGTACAGGCTGA | -0.98 |
| TAAACGACACCCACAACCTCGA | -0.526 |
| ATTAGTTGCTTTGAACCCCAGG | -0.521 |
| ATTGTCGAAAATCTCCAGCCAG | -0.569 |
| TGAACAAGTAGATGAGTCCTTT | -0.149 |
| TTGTCGAAAATCTCCAGCCAGT | -1.14 |

Biological target: SLC6A3
Assay: as above
Conditions: shRNA

| Sequence | sensor-assay potency score (higher = more potent) |
| --- | --- |
| TTACAGCAACACAAGACACGGC | 0.179 |
| TTCGCAAACATAAAAACTGTTG | -1.05 |
| TTGTTGGTGAACTTGTTGTAGC | -0.855 |
| TTTTGTAGCACAGGTAGGGGAA | -0.466 |
| TTGGTGAACTTGTTGTAGCTGG | 0.547 |
| TATTGATGTGGCACGCACCTGA | -0.154 |
| ATCTGCTGGATGTCGTCGCTGA | -0.478 |
| TTTCCTGGTGAGACATACCAGG | -1.03 |
| TATTCTTGTAAACAAAAACTGC | -1.01 |
| TAGATGATGAAGATCAGCCCTG | -0.145 |
| TAGCAGTTGTTGGTGAACTTGT | -0.216 |
| TTTTTGTAGCACAGGTAGGGGA | -0.961 |

Biological target: SLC7A11
Assay: as above
Conditions: shRNA

| Sequence | sensor-assay potency score (higher = more potent) |
| --- | --- |
| TAATGGACCAAAGACTTCCAAA | -1.33 |
| TTCTTCAGTAACAAAGTTGAGG | -0.835 |
| TAATTAGCTGCATAACTCCAGG | -0.703 |
| ATAATTATCAGAATTGCTGTGA | 0.593 |
| TTTGTATCGAAGATAAATCAGC | -1.16 |
| TTTAGGACCATCACTACAGTTA | -0.265 |
| TACTTCTTCAGTAACAAAGTTG | -0.481 |
| TATATGTGTAATGACCTCCAGA | -0.907 |
| TAATACTTGAATCTCTTCCTGA | 0.636 |
| TAAAGTTCTGCGTTTGACCTTT | 0.169 |
